{"source": "PubChem BioAssay (Tox21)", "note": "Where “and” joins values, the source holds several entries; their conditions need not be identical. Identical values can stand only once. Inconclusive results are not listed. Entries that show only a call come without a potency. The source holds several records for some structures; these can differ, active in one and inactive in another. Calls of active or inactive are those of the source. The call rests on the fitted dose curve; in most records, active means well fitted activation curve with a large enough effect in the signal ratio in the repeat runs (not every such curve was filed as active); inconclusive means weak or mixed curves; inactive means flat fitted curve, though single readings scatter; the % refers to the signal ratio. Potency means the concentration at half of the fitted maximal effect."}
{"assay": "qHTS assay to identify small molecule agonists of H2AX (AID 1224845)", "conditions": "CHO-K1 phospho-H2AX Ser139 HTRF, 3 h; series mostly up to 154 µM", "description": "National Center for Advancing Translational Sciences [NCATS]\nNIH Chemical Genomics Center [NCGC]\nU.S. Environmental Protection Agency [EPA]\nNational Institutes of Environmental Health Sciences [NIEHS]\nNational Toxicology Program [NTP]\nU.S. Food and Drug Administration [FDA]\nHTRF phospho-H2AX (Ser139) assay (Cisbio Bioassays, US) enables the quantitative detection of the histone variant H2AX when phosphorylated on serine 139. When double-stranded DNA breaks, either by ionizing radiation or endogenous physiological processes, H2AX becomes phosphorylated at Ser139. This phospho-Ser139 serves as a sensitive biomarker for the detection of such breaks, localizing the site of DNA repair. So, HTRF phospho-H2AX Ser139 is a pertinent assay to study genome stability, the cell cycle, DNA repair, and it serves as a biomarker for cancer, and to understand aging. Wild type CHO-K1 cells were used to identify the inducers of Phospho-H2AX Ser 139 from the Tox21 10K compound collections.\nTox21 Assay Protocol Summary:\nThe CHO-K1 cells suspended in culture medium containing 10% FBS were dispensed at 1000 cells/ 3 ul/well in 1536-well white wall/solid bottom plates (Greiner Bio-One North America, NC) using a Multidrop Combi (Thermo Fisher Scientific Inc., Waltham, MA). After the assay plates were incubated at 37C overnight, 23 nl of compounds at 15 concentrations (from 5-48 columns) or positive control (from 1 to 4 columns) were transferred to the assay plates using a Pintool station (Wako, San Diego, CA) into each well resulting in a final DMSO concentration of 0.76%. After 3hr incubation at 37C, 1 uL/well Supplemented Lysis buffer (diluted 100 fold blocking reagent in lysis buffer) (HTRF Phospho-H2A.X (S139) Assay kit from Cisbio US Inc., Bedford, MA) was added using a Flying Reagent Dispenser (FRD) (Aurora Discovery, CA). After 10sec spin at 1000 rpm in a plate centrifuge, the assay plates were incubated at room temperature for 30 min. Then followed by the addition of 1 uL/well detection buffer (containing a mixture of two antibodies, one labeled with cryptate, Anti pH2AX (S139)-K and another labeled with d2, Anti H2AX-d2) using FRD. After incubation at room temperature for 24 hr, the time resolved fluorescence at excitation 320 nm and emissions at 665 nm and 620 nm was measured using an Envision plate reader (PerkinElmer, Waltham, MA)."}
{"smiles": "COP(=S)(OC)Oc1ccc([N+](=O)[O-])cc1", "Potency": "inactive"}
{"smiles": "N[C@@H](Cc1ccc(N(CCCl)CCCl)cc1)C(=O)O", "Potency": "38.4 µM (active) and 43.8 µM (active)"}
{"smiles": "O=S(=O)(Oc1ccc(Cl)cc1)c1ccc(Cl)cc1", "Potency": "inactive"}
{"smiles": "CCCCNC(=O)n1c(NC(=O)OC)nc2ccccc21", "Potency": "inactive"}
{"smiles": "Cc1cc(C)cc(C)c1", "Potency": "inactive"}
{"smiles": "CCOC(=O)C(C)OC(=O)c1cc(Oc2ccc(C(F)(F)F)cc2Cl)ccc1[N+](=O)[O-]", "note": "(stereo not given)", "Potency": "inactive"}
{"smiles": "CCC(C)(C)c1ccc(O)cc1", "Potency": "inactive"}
{"smiles": "O=C(NC(=O)c1c(F)cccc1F)Nc1ccc(Cl)cc1", "Potency": "inactive"}
{"smiles": "S=C1NCCN1", "Potency": "inactive"}
{"smiles": "c1ccc(NNc2ccccc2)cc1", "Potency": "inactive"}
{"smiles": "Nc1ccc(-c2ccccc2)cc1", "Potency": "inactive"}
{"smiles": "Cc1ccccc1[N+](=O)[O-]", "Potency": "inactive"}
{"smiles": "NC(=S)Nc1ccccc1", "Potency": "inactive"}
{"smiles": "CCN(N=O)C(N)=O", "Potency": "inactive"}
{"smiles": "COc1ccc(C(CN(C)C)C2(O)CCCCC2)cc1", "note": "(stereo not given)", "Potency": "inactive"}
{"smiles": "CCOc1cc(Oc2ccc(C(F)(F)F)cc2Cl)ccc1[N+](=O)[O-]", "Potency": "inactive"}
{"smiles": "ClC1C(Cl)C(Cl)C(Cl)C(Cl)C1Cl", "note": "(stereo not given)", "Potency": "inactive"}
{"smiles": "Oc1cc(Cl)ccc1Cl", "Potency": "inactive"}
{"smiles": "Brc1ccc(Oc2cc(Br)c(Br)cc2Br)c(Br)c1", "Potency": "inactive"}
{"smiles": "CCC(=O)O[C@H]1CC[C@H]2[C@@H]3CCC4=CC(=O)CC[C@]4(C)[C@H]3CC[C@]12C", "Potency": "inactive"}
{"smiles": "O=C1C=CC(=O)C=C1", "Potency": "inactive"}
{"smiles": "CC(C)(C)c1ccccc1O", "Potency": "inactive"}
{"smiles": "CCCCOCCOP(=O)(OCCOCCCC)OCCOCCCC", "Potency": "inactive"}
{"smiles": "CCCCCCOC(=O)c1ccccc1C(=O)OCCCCCC", "Potency": "inactive"}
{"smiles": "CCOc1cc(C=O)ccc1O", "Potency": "inactive"}
{"smiles": "c1nc[nH]n1", "Potency": "inactive"}
{"smiles": "O=P(O)(O)CCCl", "Potency": "inactive"}
{"smiles": "COP(=O)(OC)OC", "Potency": "inactive"}
{"smiles": "Cc1ccc(OP(=O)(Oc2ccc(C)cc2)Oc2ccc(C)cc2)cc1", "Potency": "inactive"}
{"smiles": "CN(C)c1ccc(C(=O)c2ccc(N(C)C)cc2)cc1", "Potency": "inactive"}
{"smiles": "CCCCCCCCCCCOC(=O)c1ccccc1C(=O)OCCCCCCCCCCC", "Potency": "inactive"}
{"smiles": "O=C(CCl)c1ccccc1", "Potency": "inactive"}
{"smiles": "O=C(O)CC[N+](=O)[O-]", "Potency": "inactive"}
{"smiles": "CC(C)N(C(=O)SCC(Cl)=C(Cl)Cl)C(C)C", "Potency": "inactive"}
{"smiles": "NCc1cccnc1", "Potency": "inactive"}
{"smiles": "CCCCC(CC)COC(=O)Cl", "note": "(stereo not given)", "Potency": "inactive"}
{"smiles": "CNC(=O)N(C)c1nnc(C(C)(C)C)s1", "Potency": "inactive"}
{"smiles": "C=C(C)[C@H]1Cc2c(ccc3c2O[C@@H]2COc4cc(OC)c(OC)cc4[C@@H]2C3=O)O1", "Potency": "inactive"}
{"smiles": "CCCCCc1cc(O)cc(O)c1", "Potency": "inactive"}
{"smiles": "NNC(N)=S", "Potency": "105 µM (active) and inactive"}
